Bioassay records: PubChem BioAssay, National Center for Advancing Translational Sciences (NCATS)
A selection: hits, their analogues and other compounds. The true share with any hit is near 3.6%.
NPSR antag: antagonists of human neuropeptide S receptor cAMP signaling. CHO-NPSR cells, cAMP TR-FRET, antagonist mode. Potency, µM (top dose mostly 38.3 µM), for inactives: top-dose activity change, negative = inhibition, most hits filed as inhibitors. 220,000 tested, 1% active. AID 1461; also: % is scaled to controls: 0 for no effect and ±100 for the full control effect; nearly all actives have a fitted effect of over 50% in size
Epigenetic reg: epigenetic control regulation, reporter derepression; AID 1865; 280,000 tested, 0.2% active; Potency, µM (top dose mostly 53.9 µM), inactives show at the top dose GFP activation, usual class: activators; murine LDR cells, GFP reporter derepression, 30 h; also: % of control where 0% means no effect; nearly all actives have a fitted effect of over 60% in size
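Murine LDR cells carrying a silenced, genomically integrated CMV-driven GFP reporter were exposed to compound for 30 hours at 37 C. After PBS washes, GFP-positive cells (20–120 um objects) were counted by laser-scanning microplate cytometry.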
IMPase Li cell: IMPase inhibition in cells with lithium potentiation | CHO-M1 cells, IP1 TR-FRET (IP-One), carbachol + lithium | Potency, µM (titrated, usually from 59.4 µM), for the others: top-dose activity, negative = IMPase inhibition, hits mostly inhibitors | 210,000 tested, 0.35% active | AID 1457;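 also: IP1 builds up when IMPase is blocked and the TR-FRET signal falls; plate controls were basal vehicle for no effect and high inhibitor control for full effect; nearly all actives have a fitted effect of over 50% in size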
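Steps: plate 2000 CHO-M1 cells per well and culture 16–30 h; add compound and lithium; incubate 30 min, 37C; add d2-IP1 tracer and Eu cryptate anti-IP1 antibody in lysis buffer; read after 10 min at room temperature.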
KAT2A inh: blocks human GCN5L2 histone acetyltransferase | Q92830 | GCN5L2 HAT assay, ThioGlo1 CoA-SH fluorescence | Potency, µM (doses to about 58.9 µM), for inactives: at the highest dose activity change, negative = inhibition, most hits filed as inhibitors | 390,000 tested, 0.21% active | AID 504327; also: % is scaled to controls: 0 for no effect and ±100 for the full control effect
Target sequence (Q92830 whole entry, looked up): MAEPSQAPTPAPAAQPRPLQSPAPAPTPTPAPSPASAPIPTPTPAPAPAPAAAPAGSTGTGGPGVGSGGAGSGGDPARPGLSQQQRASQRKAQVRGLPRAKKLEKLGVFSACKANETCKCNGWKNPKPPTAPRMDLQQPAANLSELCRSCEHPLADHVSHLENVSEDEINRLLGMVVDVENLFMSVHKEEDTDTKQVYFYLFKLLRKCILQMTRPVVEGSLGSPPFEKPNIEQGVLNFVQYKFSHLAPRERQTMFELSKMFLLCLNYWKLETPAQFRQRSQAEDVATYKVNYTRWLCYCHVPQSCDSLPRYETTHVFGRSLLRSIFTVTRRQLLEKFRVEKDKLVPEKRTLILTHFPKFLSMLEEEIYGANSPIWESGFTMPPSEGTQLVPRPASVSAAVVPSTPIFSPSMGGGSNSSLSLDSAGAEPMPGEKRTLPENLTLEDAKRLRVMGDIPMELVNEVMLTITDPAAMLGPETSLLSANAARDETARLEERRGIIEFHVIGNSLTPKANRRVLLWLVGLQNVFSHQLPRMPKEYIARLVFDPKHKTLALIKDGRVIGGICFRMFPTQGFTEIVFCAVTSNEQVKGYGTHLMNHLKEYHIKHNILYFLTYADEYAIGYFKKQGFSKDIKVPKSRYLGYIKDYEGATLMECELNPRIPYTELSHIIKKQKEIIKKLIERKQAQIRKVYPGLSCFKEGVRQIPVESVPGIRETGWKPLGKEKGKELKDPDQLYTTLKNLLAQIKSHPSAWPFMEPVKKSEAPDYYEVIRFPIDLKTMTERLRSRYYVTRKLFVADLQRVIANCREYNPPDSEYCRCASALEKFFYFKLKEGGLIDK
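Enzyme at 20nM final was mixed with library compounds for 15 min at room temperature. Peptide H3(1-25) at 75uM, acetyl-CoA at 70uM and ThioGlo1 at 50uM were then added. Plates were read immediately and after 20 min (Ex340nm/Em540nm).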
KDM4E inh: inhibitors of human JMJD2E histone demethylase; 230,000 tested, 1.6% active; JMJD2E catalytic domain, FDH-coupled NADH fluorescence (FDH is formaldehyde dehydrogenase); AID 2147; B2RXH2; Potency, µM (titrated, usually from 57.1 µM), inactives show at the top dose activity change, negative = inhibition, most hits filed as inhibitors; active = well fitted inhibition curve with a large enough effect, not every such curve was filed as active; inconclusive = small, poorly fitted or top-dose-only effect, or another doubt; inactive = no such curve, though single readings can be large or run the other way;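 also: 0% = wells with enzyme and -100% = buffer wells without enzyme; nearly all actives have a fitted effect of over 50% in size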
Sfp inh: Sfp phosphopantetheinyl transferase inhibition; Biochemical Sfp PPTase activity, qHTS; Potency, µM, for the others: largest response in the series, negative = inhibition, actives largely listed as inhibitors; 310,000 tested, 3.5% active; Q9F4F7;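 also: the enzyme is Sfp with the accession as filed and its product quenches rhodamine fluorescence; 0% = enzyme reaction without inhibitor and -100% = no enzyme wells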
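Compounds were incubated with enzyme (final 15 nM) for 15 min at room temperature before substrate addition started the reaction. Fluorescence at 525 nm excitation, 598 nm emission was recorded immediately and after 30 minutes.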
* marks the source's active call; other numbers are inactive results; ? = inconclusive; nt = no result shown; ! = a repeat was not active; [ ] = dose if it differs, or a comment. Unless noted, calls follow the shape of the dose curve; as a rule, active = well fitted curve in the direction sought with a large enough effect; inconclusive = small, poorly fitted or top-dose-only effect, or another doubt; inactive = no such curve, though single readings can be large; an effect the other way counts as inactive or inconclusive. Potency is read from the fitted curve at half-maximal effect.

SMILES | NPSR antag | Epigenetic reg | IMPase Li cell | KAT2A inh | KDM4E inh | Sfp inh
S=c1nc[nH]c2c1[nH]c1ccc(Cl)cc12 | -17% | 1% | nt | -12% | -1% | 8%
c1cncc(CNc2ncnc3ccc(-c4ccoc4)cc23)c1 | nt | nt | -4% | 28µM*! | nt | -4%
Cc1ccc(-n2nc(CO)c(C(=O)NCc3cccnc3)n2)cc1 | nt | 7% | nt | -6% | nt | nt
CC#CCN1c2ccccc2[C@]23C[C@@H](C(=O)OC)N(S(=O)(=O)c4cccs4)C2=NC(C(=O)OC)=C(C(=O)OC)[C@H]13 | nt | nt | 1% | nt | 1%[11.4 µM] | -5%
O=C(CNC(=O)c1ccccc1)N/N=C/c1cc(Br)ccc1O | -23% | -2% | -7% | -5% | 28µM* | 7%
CN(C)CCN(Cc1cc2cc3c(cc2[nH]c1=O)OCO3)C(=S)NCc1ccco1 | -6% | 0% | 8% | -1% | ? | 6%
O=C(Nc1ccccc1)Nc1cccc(C(F)(F)F)c1 | -16% | -1% | 14% | -8% | -3% | 8%
C/C(CC(=O)NC1CCCCC1)=N\NC(=O)c1ccccn1 | -16% | -4% | 3% | 1% | 123% | 89µM*
CCN(CCCc1ccccc1)CCCc1ccccc1 | -11% | 0% | 21% | -5% | 8.9µM* | 13%
COc1ccc(C2CC(=O)Oc3c(C(CCN4CCCC(C)C4)c4ccc(N(C)C)cc4)c(OC)cc(OC)c32)cc1 (centres undefined) | -41% | 0% | nt | -23% | -12% | 89µM*!
COc1ccccc1CN1C[C@@H]2C[C@@H](c3ccccc3C)N3CCC[C@@]23C1=O | 29% | -10% | 12% | 2% | -2% | 15%
COc1cc2nc(Nc3ccc(C)c(C)c3)nc(N)c2cc1OC | nt | -3% | nt | -8% | nt | ?
Cc1onc(C(=O)Nc2ccccc2C(F)(F)F)c1[N+](=O)[O-] | nt | nt | nt | 3% | nt | 12%
Cc1ccc(NC(=O)c2sc3nc(N4CCOCC4)c4c(c3c2N)CC(C)(C)OC4)cc1 | nt | nt | nt | -4% | nt | 32µM*
CN1CCN(CCCNC(=O)c2ccc(/C=C3\Sc4ccccc4N(Cc4ccc(F)cc4)C3=O)cc2)CC1 | -41% | 11% | 18% | -11% | ? | 45µM*
CSc1ccc(/C=N\Nc2nncn2N)cc1 | nt | nt | nt | 0% | nt | 79µM*
Nc1[nH]c(N=NC(=O)c2ccccc2O)c2ccccc12 | -4% | -2% | 13% | -1% | 25µM* | 21%
Cc1ccc(-n2c(Cl)c(Cl)nc(Cl)c2=O)cc1 | 10µM* | 0% | 17% | -2% | -22% | ?
CC(C)CC(=O)NNC(=S)Nc1ccc(S(N)(=O)=O)cc1 | -3% | -1% | 2% | 0% | -4% | 20µM*
CCCC1=NN2C(=N)/C(=C\c3cc(C)n(-c4cc(C)cc(C)c4)c3C)C(=O)N=C2S1 | -54% | 0% | 13% | -21% | ? | 20µM*
COc1ccc(O[C@H]2C=C[C@@H](c3ccccc3)O[C@H]2CO/N=C2/c3cc(OC)ccc3O[C@@H](c3cccc(OC)c3)[C@H]2O)cc1 | nt | 1%[10.1 µM] | nt | nt | nt | -11%
Cc1ccc(NC(=O)CN2C(=O)N/C(=C/c3ccc(C)s3)C2=O)cc1 | 9% | ? | -12% | -3% | -8% | 40µM*
COc1ccc(CNC(=O)C2CCN(C(=O)N3CCOc4ccc(Cl)cc43)CC2)cc1 | nt | 1% | nt | -21% | nt | nt
COc1ccc(CCNC(=O)CSc2ccc3ccccc3c2)cc1OC | 12%[46.1 µM] | 1% | nt | -11% | -1% | -28%
COc1ccc(CNC(=O)c2sc3nc4c(c(C(F)(F)F)c3c2N)CCC4)cc1OC | -13% | -1% | -2% | -22% | 4% | -15%
SMILES | NPSR antag | Epigenetic reg | IMPase Li cell | KAT2A inh | KDM4E inh | Sfp inh
CCN1C(=O)N[C@H](c2ccc(Br)cc2)C(C(C)=O)=C1C | -11% | 0% | 11% | -2% | 16% | 89µM*!
COc1ccc(NC(C)=[N+](C)CCNS(=O)(=O)c2ccc(Cl)cc2)cc1 | nt | nt | nt | -19% | nt | 71µM*
O=C(NCCN1CCOCC1)c1ccc(-n2c(=O)c(=O)[nH]c3ccccc32)cc1 | nt | -4% | nt | nt | nt | nt
Cc1cccc(NC(=S)NN2CCN(C)CC2)c1C | 7%[46.1 µM] | -4% | 23%[38.3 µM] | 0% | 15% | -5%
Clc1ccccc1-c1cc(NCc2ccccc2)ncn1 | nt | nt | -2% | ? | nt | 18%
O=C(Nc1cccc(S(=O)(=O)Nc2ccccc2F)c1)c1ccc2ccccc2n1 | -32% | -2% | 16% | ? | -12% | 8.9µM*
COc1ccc2cc1Oc1ccc(cc1)C[C@@H]1c3c(cc(OC)c4c3Oc3cc5c(cc3O4)CCN[C@H]5C2)CCN1C | nt | nt | 30% | nt | nt | nt
O=C1c2cccc3c([N+](=O)[O-])ccc(c23)C(=O)N1c1nccs1 | 10µM* | ? | 48%[38.3 µM] | 1% | 1% | 15%
Cc1c(C(=O)NN2CCCCC2)nn(-c2ccc(Cl)cc2Cl)c1-c1ccc(I)cc1 | 10µM* | 0% | nt | 10% | 1% | 14%
Cc1sc2nc3c4ccccc4c(NCc4ccco4)nn3c(=O)c2c1C | ? | ? | 13%[38.3 µM] | ? | ? | 18µM*
COc1ccc(N(Cc2nnc3n2CCCCC3)C(=O)Nc2ccc(Cl)cc2)cc1Cl | nt | 5% | nt | -7% | nt | nt
O=C1/C(=C/C=C/c2ccco2)SC(=S)N1NS(=O)(=O)c1ccccc1 | -16% | -6% | nt | 20µM* | 16µM* | 13µM*
O=C1C2C3C=CC(CC3)C2C(=O)N1c1ccccc1F (centres undefined) | nt | nt | nt | 0% | nt | -3%
Cc1ccc(C(C)C)c(OCCNCc2ccccc2)c1 | nt | nt | nt | -1% | nt | -19%
O=[N+]([O-])c1ccc(/C=C/C2=NN(c3ccccc3)C(c3ccco3)C2)o1 (centres undefined) | -42% | 13µM* | 8% | -8% | 3% | -7%
O=C(CSc1cccc2cccnc12)NCc1ccco1 | -1%[46.1 µM] | 1% | -2%[38.3 µM] | -4% | ? | 79µM*
O=C(NCc1ccccc1F)C1CCCN(S(=O)(=O)c2ccc(-n3cnnn3)cc2)C1 (centres undefined) | nt | nt | nt | 0% | nt | 7%
CCC(Sc1ccccn1)C(=O)Nc1cccc([N+](=O)[O-])c1 (centres undefined) | 22% | 0% | 4% | -11% | ? | 56µM*
COc1ccc(N2CCN(C(=O)c3ccc(Cn4nc(C)c([N+](=O)[O-])c4C)o3)CC2)cc1 | nt | nt | nt | -4% | nt | 17%
Cc1ccc(C)n1-c1nc(=S)[nH][nH]1 | -5%[46.1 µM] | 1% | 10%[38.3 µM] | 18µM* | ? | 14µM*
CC(=O)N1CCN(CC(=O)Nc2cc([N+](=O)[O-])ccc2Cl)CC1 | 4% | 2% | -7% | -6% | -10% | -1%
